# Compound activity from PubChem BioAssay.
# Hits are enriched below; roughly 3.5% of the tested compounds scored in any of these assays.
# FBW7 activator: human FBW7 E3 ligase activation, primary screen; AlphaScreen FBW7–phospho-cyclin E peptide binding, activator screen; normalized activity (activation), % at 26.1 µM; Q969H0; 0.13% of 650,000 active; in the data active = normalized activity above about 1.9%;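 also: purified mutant Fbw7 with reduced substrate affinity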
# TEAD-YAP inh: TEAD-YAP interaction inhibition | inhibition, % at 9.12 µM | AID 1259422 | 1.4% of 640,000 active | HEK-TIYL cells, TEAD-Gal4/YAP UAS-luciferase luminescence; in the data active = inhibition above about 32%;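 also: 0% = median of test compound wells and 100% = reference inhibitor wells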
# MITF primary: blocks human microphthalmia-associated transcription factor | AlphaScreen MITF homodimerization, bead proximity signal | inhibition, % at 2.6 µM | 0.91% of 650,000 active | AID 1259374; in the data active = inhibition above about 50%;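 also: 0% = vehicle wells with protein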
# GPR151 activ: activates the human receptor GPR151; Q8TDV0; PathHunter beta-arrestin GPR151 cells, luminescence; activation, % at 11.2 µM; 1% of 650,000 active; AID 1508602; in the data active = activation above about 4.9%;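 also: 0% = median of compound wells and 100% = cells with positive control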
# GPR151 confirm: confirmation of human GPR151 activators; activation, % at 11.2 µM; shares compounds with GPR151 activ; GPR151 PathHunter beta-arrestin cells, luminescence, 90 min; % of EA-reagent control over plate median; 6,700 tested, under 10 active;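 active = mean percent activation across replicates above the confirmation screen cutoff of 4.91%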
# GPR119 counter: GPR119 activation, counter-screen for GPR151 activators; shares compounds with GPR151 activ; 0.3% of 6,700 active; activation, % at 11.2 µM; GPR119 PathHunter beta-arrestin cells, luminescence, 90 min; 0 = compound-well median, 100 = enzyme-acceptor control;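 active = mean percent activation in the counterscreen above 29.09%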;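 also: counterscreen on off-target GPR119 to flag nonselective hits from the GPR151 activator screen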
# Target sequence (Q8TDV5 whole entry, looked up): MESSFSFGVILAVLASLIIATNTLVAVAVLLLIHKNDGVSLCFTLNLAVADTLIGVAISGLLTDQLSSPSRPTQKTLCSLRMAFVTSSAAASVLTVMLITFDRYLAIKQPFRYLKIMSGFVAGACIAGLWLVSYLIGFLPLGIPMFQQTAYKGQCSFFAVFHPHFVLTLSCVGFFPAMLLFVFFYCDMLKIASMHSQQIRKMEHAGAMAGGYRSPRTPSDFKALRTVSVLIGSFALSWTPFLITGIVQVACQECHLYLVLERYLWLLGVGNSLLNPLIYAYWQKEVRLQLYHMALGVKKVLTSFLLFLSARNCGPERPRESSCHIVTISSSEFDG
# An asterisk follows results filed as active; nt = not tested or not shown.
SMILES,FBW7 activator,TEAD-YAP inh,MITF primary,GPR151 activ,GPR151 confirm,GPR119 counter
COCCn1c(C)cc(/C=C2/C(=O)NC(=O)N(Cc3ccco3)C2=O)c1C,0,1,28,0,nt,nt
COc1cc(/C=N\NC(=O)c2ccc([N+](=O)[O-])cc2)ccc1OC(=O)c1ccco1,0,1,9,11*,-1,-5
CCOc1cc(C(=O)N2CCc3cc(OC)c(OC)cc3C2COc2ccccc2OC)cc(OCC)c1OCC (stereo not drawn),0,0,-12,-1,nt,nt
COc1cc(OC)c(NC(=O)c2sc3ncnc(N(C)c4ccccc4)c3c2C)cc1Cl,0,4,8,-1,nt,nt
CCC(C)c1ccc(NC(=O)CSc2nnnn2-c2ccc(OC)cc2)cc1 (stereo not drawn),1,6,13,5.6*,1,0
COc1ccccc1CNS(=O)(=O)c1ccc2c(c1)oc(=O)n2C,0,2,18,5.9*,-1,-9
O=C(/C=C/c1ccccc1Cl)Nc1ccc2c(c1)C(=O)NC2=O,0,2,16,0,nt,nt
COC(=O)c1cc([N+](=O)[O-])c(C(=O)OC)cc1Oc1ccc(Cl)cc1,0,-15,5,6.4*,0,-10
COc1ccc(-c2cc(=O)c3cc(C)ccc3o2)cc1,0,18,-9,-5,nt,nt
O=C(c1c(F)cccc1Cl)N(c1ccc(F)cc1)C1C=CS(=O)(=O)C1 (stereo not drawn),0,5,1,7.2*,0,6
CCOC(=O)c1c(NC(=O)COc2c(C)cc(Cl)cc2Cl)sc2c1CCCC2,0,0,-5,0,nt,nt
O=C(Cn1cnc2c(nnn2Cc2ccccc2)c1=O)NC1CCCCC1,0,-11,3,2,nt,nt
CC(=O)Nc1ccc(-c2cnc3cccc(-c4ccncc4)c3c2)cc1,0,-13,13,5.0*,0,-9
O=C(c1ccc(OC2CCN(Cc3ccccn3)CC2)cc1)N1CCC[C@H]1CO,0,1,12,1,nt,nt
CCCNc1ccnc2c(-c3ccc(N4CCN(C)CC4)nc3)cnn12,-1,-56,1,2,nt,nt
O=C(NC1CC1)c1csc(N2CCN(Cc3ccc4c(c3)OCO4)CC2)n1,0,-8,2,-1,nt,nt
Cc1cc2ccccc2cc1Cn1c(-n2ccnc2)nc2c1c(=O)n(C)c(=O)n2C,0,6,2,1,nt,nt
CCOc1ccc(NC(=O)c2sc3ncn(CC(=O)N4CC(C)CC(C)C4)c(=O)c3c2C)cc1 (stereo not drawn),0,20,2,6.3*,-1,0
CCCc1ccc(-c2ccc(C(=O)Nc3nc4ccccc4s3)cc2)nc1,0,7,8,1,nt,nt
O=c1[nH]c(=O)c2sc3nc(-c4ccncc4)cc(C(F)(F)F)c3c2[nH]1,0,2,2,6.3*,1,2
CCN(CC)C(=O)c1sc(NC(=O)c2cccnc2)c(C(=O)OC)c1C,0,-3,14,0,nt,nt
COC(=O)c1sccc1NC(=S)NNS(=O)(=O)c1ccc(C)cc1,0,-1,10,-1,nt,nt
CCOC(=O)C1=C(C)NC2=C(C(=O)CC(c3ccc(OC)cc3)C2)C1c1ccccc1OC(C)C (stereo not drawn),0,-5,17,1,nt,nt
N#Cc1c(NC(=O)CN2CCN(c3ccccc3F)CC2)sc2c1CCCC2,0,-16,-4,6.6*,0,8
COc1ccc(C2CC(=O)C3=C(C2)NC(C)=C(C(=O)OC2CCCC2)C3c2ccccc2OC)cc1OC (stereo not drawn),0,4,6,0,nt,nt
Clc1ccc(-c2csc(Nc3ccccc3Cl)n2)cc1Cl,0,-1,14,2,nt,nt
O=C(NC1(C(=O)Nc2ccc(Br)cc2)CCCCC1)c1cccc(O)c1,0,9,4,5.5*,0,-5
Cc1cc(NCc2ccccc2)nc(-c2ccc(N3CCN(C)CC3)cc2)n1,0,7,14,14*,-1,-6
CCN(CC)c1nc(Nc2cc(OC)c(OC)c(OC)c2)nc(Nc2cc(OC)c(OC)c(OC)c2)n1,0,11,5,2,nt,nt
N#CC1=C(S)N(c2ccccc2)C(c2cccs2)NC1=O (stereo not drawn),0,-8,-8,6.9*,0,7
